# Measurements: PubChem BioAssay (EPA / NIEHS)
# Results filed as inconclusive are left out. Calls of active or inactive are those of the source. Rule for the calls: active = hit-call score of the fitted dose curve at least 0.9, where 1 is the maximum; inconclusive = response in the unintended direction; inactive = score below 0.9.
# Biological target: Glucocorticoid receptor (Homo sapiens) (UniProt P04150)
# Test: NVS_NR_hGR: NovaScreen (NVS) Nuclear Receptor Binding Assay for human Glucocorticoid Receptor (GR) (AID 2283363)
# Summary of the method: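 Cell-free radioligand binding with extracted receptor protein, read by filter-based scintillation counting 16 hours after dosing. Loss of specific signal versus DMSO baseline was scored. Primary screen ran in duplicate at 25 uM; actives were followed up in concentration series.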
# Sequence of Glucocorticoid receptor (Homo sapiens) (P04150 whole entry, looked up): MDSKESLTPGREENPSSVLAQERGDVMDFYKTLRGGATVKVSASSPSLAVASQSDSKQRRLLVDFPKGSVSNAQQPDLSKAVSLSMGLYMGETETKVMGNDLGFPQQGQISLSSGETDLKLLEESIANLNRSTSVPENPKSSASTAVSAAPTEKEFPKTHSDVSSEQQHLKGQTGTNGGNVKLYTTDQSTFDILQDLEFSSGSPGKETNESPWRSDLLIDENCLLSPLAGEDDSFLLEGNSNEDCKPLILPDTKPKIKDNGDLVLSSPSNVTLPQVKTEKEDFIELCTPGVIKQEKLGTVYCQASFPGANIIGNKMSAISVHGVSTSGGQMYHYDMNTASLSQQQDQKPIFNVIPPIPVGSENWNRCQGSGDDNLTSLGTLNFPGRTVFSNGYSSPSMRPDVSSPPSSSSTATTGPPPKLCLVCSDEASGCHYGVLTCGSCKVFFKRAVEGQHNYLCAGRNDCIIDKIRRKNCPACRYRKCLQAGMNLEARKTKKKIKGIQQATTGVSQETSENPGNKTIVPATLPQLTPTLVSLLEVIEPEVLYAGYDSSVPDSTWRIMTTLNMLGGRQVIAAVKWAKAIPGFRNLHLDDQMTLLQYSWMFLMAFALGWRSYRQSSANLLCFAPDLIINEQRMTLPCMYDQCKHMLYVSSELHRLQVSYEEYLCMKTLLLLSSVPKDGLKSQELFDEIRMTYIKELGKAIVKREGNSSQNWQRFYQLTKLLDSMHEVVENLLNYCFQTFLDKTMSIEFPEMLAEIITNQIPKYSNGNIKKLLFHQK
Compound,AC50,outcome
O=C1OC2(c3cc(Br)c(O)c(Br)c3Oc3c2cc(Br)c(O)c3Br)c2c(Cl)c(Cl)c(Cl)c(Cl)c21,3.83 µM (active),–
Cc1ccc(C=O)cc1,–,inactive
CC(C)C[C@H]1C(=O)N2CCC[C@H]2[C@]2(O)O[C@](NC(=O)[C@@H]3C=C4c5cccc6[nH]c(Br)c(c56)C[C@H]4N(C)C3)(C(C)C)C(=O)N12,1.44 µM (active),–

# Biological target: Nuclear receptor subfamily 1 group I member 2 (Homo sapiens) (UniProt O75469)
# Test: NVS_NR_hPXR: NovaScreen (NVS) Nuclear Receptor Binding Assay for human Pregnane X Receptor (PXR) (AID 2283365);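 note: a drop in FRET signal versus DMSO baseline means the compound binds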
# Summary of the method: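 Cell-free binding assay with extracted human PXR protein, read by TR-FRET 2 h after dosing; loss of signal relative to DMSO baseline indicates binding. Primary screen at 25 uM in duplicate, actives retested in concentration series.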
# Sequence of Nuclear receptor subfamily 1 group I member 2 (Homo sapiens) (O75469 whole entry, looked up): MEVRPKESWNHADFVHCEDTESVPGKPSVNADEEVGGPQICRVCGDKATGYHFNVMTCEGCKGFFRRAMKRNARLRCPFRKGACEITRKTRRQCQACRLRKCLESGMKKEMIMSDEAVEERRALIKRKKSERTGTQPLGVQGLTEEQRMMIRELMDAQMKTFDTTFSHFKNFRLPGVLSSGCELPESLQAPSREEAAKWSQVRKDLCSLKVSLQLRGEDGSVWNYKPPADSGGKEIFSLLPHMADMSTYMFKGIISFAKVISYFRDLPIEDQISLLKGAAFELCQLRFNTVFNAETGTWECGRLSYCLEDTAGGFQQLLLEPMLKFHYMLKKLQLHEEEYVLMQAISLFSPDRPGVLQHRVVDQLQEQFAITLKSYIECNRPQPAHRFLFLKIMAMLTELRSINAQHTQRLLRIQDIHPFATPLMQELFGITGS
Compound,AC50,outcome
CSc1nc(NC2CC2)nc(NC(C)(C)C)n1,3.05 µM (active),–
NC(=O)NC1NC(=O)NC1=O (stereo unspecified),–,inactive
COc1cc(C(C)(C)C)c(O)c(C(C)(C)C)c1,–,inactive
CC(C)C[C@H]1C(=O)N2CCC[C@H]2[C@]2(O)O[C@](NC(=O)[C@@H]3C=C4c5cccc6[nH]c(Br)c(c56)C[C@H]4N(C)C3)(C(C)C)C(=O)N12,1.04 µM (active),–

# Biological target: guinea pig Sigma Receptor, Non-selective Binding, SIGMAR1 (gene 100135589) (UniProt Q60492)
# Test: NVS_OR_gSIGMA_NonSelective: NovaScreen (NVS) Nuclear Receptor Binding Assay for guinea pig Sigma Receptor, Non-selective Binding (AID 2283367)
# Summary of the method: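 Guinea pig brain membranes, cell-free radioligand binding; read 1 h after dosing by filter-based scintillation counting. Loss of signal vs DMSO baseline taken as displacement. Primary screen single concentration 25 uM in duplicate; actives retested in concentration series.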
# Sequence of guinea pig Sigma Receptor, Non-selective Binding, SIGMAR1 (gene 100135589) (Q60492 whole entry, looked up): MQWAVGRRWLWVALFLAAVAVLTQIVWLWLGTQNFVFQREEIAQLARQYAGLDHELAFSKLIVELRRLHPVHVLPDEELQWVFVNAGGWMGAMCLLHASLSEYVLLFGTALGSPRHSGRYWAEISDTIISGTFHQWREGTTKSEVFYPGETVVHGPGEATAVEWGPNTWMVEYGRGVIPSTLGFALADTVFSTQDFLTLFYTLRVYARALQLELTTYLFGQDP
Compound,outcome,AC50
CC(C)=CCO,inactive,–
O=P(c1ccccc1)(c1ccccc1)c1ccccc1,–,6.83 µM (active)
c1ccc2sc(SN(C3CCCCC3)C3CCCCC3)nc2c1,–,5.3 µM (active)
O=C=NC1CCC(CC2CCC(N=C=O)CC2)CC1 (stereo unspecified),–,16.5 µM (active)
CCn1c2ccccc2c2cc(N)ccc21,–,12.3 µM (active)

# Biological target: rat Serotonin Transporter (SERT), Slc6a4 (gene 25553) (UniProt P31652)
# Test: NVS_TR_rSERT: NovaScreen (NVS) Transporter Assay for rat Serotonin Transporter (SERT) (AID 2283375)
# Procedure: NVS_TR_rSERT is a biochemical, single-readout assay that uses extracted gene-proteins from Rat forebrain membranes in a tissue-based cell-free assay. Measurements were taken 1 hour after chemical dosing in a 96-well plate.NVS_TR_rSERT is one of one assay component(s) measured or calculated from the NVS_TR_rSERT assay. It is designed to make measurements of radioligand binding, a form of binding reporter, as detected with scintillation counting signals by Filter-based radiodetection technology.Data from the assay component NVS_TR_rSERT was analyzed into 1 assay endpoint. This assay endpoint, NVS_TR_rSERT, was analyzed in the positive analysis fitting direction relative to DMSO as the negative control and baseline of activity. Using a type of binding reporter, loss-of-signal activity can be used to understand changes in the binding as they relate to the gene Slc6a4. Furthermore, this assay endpoint can be referred to as a primary readout, because the performed assay has only produced 1 assay endpoint. To generalize the intended target to other relatable targets, this assay endpoint is annotated to the transporter intended target family, where the subfamily is neurotransmitter transporter.
# Binding assays used specific radioligands (tritiated, iodinated) with non-radioactive competitive displacement ligands in agonist or antagonist protocols (as indicated) and various reference compounds and inhibitors to titrate specific binding to receptors and transporters. Most enzyme assays (CYPs, kinases, phosphatases, proteases, HDACs) used recombinant protein and specific substrates (fluorescence mostly, some colorimetric and radioactive) and inhibitors, followed by a biochemical separation of substrate and product. All assays for the biochemical HTS were initially run in duplicate at a single concentration (10 uM for CYP450 assays and 25 uM for all others). […] Each assay was run with positive and negative controls, and concurrent controls on every plate. The follow-up (secondary) screen tested active chemical-pairs in concentration series, as well as a few additional assays not tested in the primary screen, some selected negative inactives, and several cases re-run in the concentration series for confirmatory purposes.
# Sequence of rat Serotonin Transporter (SERT), Slc6a4 (gene 25553) (P31652 whole entry, looked up): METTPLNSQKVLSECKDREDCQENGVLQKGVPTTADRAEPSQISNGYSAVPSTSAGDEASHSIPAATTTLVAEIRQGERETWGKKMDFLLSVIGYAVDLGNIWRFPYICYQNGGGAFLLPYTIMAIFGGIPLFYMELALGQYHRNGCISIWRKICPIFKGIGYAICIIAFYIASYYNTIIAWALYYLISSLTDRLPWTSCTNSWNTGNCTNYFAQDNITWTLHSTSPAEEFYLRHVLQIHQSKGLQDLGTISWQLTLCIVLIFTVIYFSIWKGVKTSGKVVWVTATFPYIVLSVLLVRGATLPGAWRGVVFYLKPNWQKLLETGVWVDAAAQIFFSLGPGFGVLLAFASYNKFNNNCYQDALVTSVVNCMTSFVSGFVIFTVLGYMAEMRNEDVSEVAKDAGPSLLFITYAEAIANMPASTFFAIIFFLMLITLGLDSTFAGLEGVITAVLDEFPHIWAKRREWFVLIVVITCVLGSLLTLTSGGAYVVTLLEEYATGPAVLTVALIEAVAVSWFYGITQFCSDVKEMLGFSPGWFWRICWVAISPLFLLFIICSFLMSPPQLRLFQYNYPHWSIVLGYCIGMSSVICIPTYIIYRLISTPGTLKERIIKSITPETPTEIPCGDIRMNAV
Compound,AC50,outcome
CN(CCOc1ccc(CC2SC(=O)NC2=O)cc1)c1ccccn1 (stereo unspecified),2.07 µM (active),–
O=C=NC1CCC(CC2CCC(N=C=O)CC2)CC1 (stereo unspecified),–,inactive
Cc1cccc(C)c1C,–,inactive
CCn1c2ccccc2c2cc(N)ccc21,39.3 µM (active),–

# Biological target: human Norepinephrine Transporter (NET), SLC6A2 (gene 6530) (UniProt P23975)
# Test: NVS_TR_hNET: NovaScreen (NVS) Transporter Assay for human Norepinephrine Transporter (NET) (AID 2283377);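 note: cell-free membrane protein extracted from CHO cells expressing human NET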
# Summary of the method: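 Radioligand binding to human NET in cell-free CHO-derived protein preparations, read by filter-based scintillation counting 1 hour after dosing. Loss of signal versus DMSO baseline indicated displacement; primary screening in duplicate at 25 uM, actives then titrated.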
# Sequence of human Norepinephrine Transporter (NET), SLC6A2 (gene 6530) (P23975 whole entry, looked up): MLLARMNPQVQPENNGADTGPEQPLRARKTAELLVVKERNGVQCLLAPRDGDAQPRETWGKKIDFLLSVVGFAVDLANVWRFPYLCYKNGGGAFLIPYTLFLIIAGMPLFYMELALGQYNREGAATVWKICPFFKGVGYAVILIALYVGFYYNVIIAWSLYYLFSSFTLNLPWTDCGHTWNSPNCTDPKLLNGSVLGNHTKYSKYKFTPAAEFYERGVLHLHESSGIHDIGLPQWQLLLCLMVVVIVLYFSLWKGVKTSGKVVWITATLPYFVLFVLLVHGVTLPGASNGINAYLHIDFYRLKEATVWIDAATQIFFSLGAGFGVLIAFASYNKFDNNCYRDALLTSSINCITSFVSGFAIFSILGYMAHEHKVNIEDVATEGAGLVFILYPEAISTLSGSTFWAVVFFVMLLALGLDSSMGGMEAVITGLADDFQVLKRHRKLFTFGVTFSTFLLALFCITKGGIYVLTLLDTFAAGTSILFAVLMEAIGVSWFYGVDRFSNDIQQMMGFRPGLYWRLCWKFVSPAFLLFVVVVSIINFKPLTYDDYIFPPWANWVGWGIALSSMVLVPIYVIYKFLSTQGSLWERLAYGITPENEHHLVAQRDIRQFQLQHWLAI
Compound,AC50,outcome
COc1cc2ncnc(Nc3cccc(Cl)c3)c2cc1OC,1.77 µM (active),–
Nc1cc([N+](=O)[O-])ccc1Cl,–,inactive
CCn1c2ccccc2c2cc(N)ccc21,12.3 µM (active),–

# Biological target: mouse Estrogen Receptor alpha (Era), Esr1 (gene 13982) (UniProt P19785)
# Test: NVS_NR_mERa: NovaScreen (NVS) Nuclear Receptor Binding Assay for mouse Estrogen Receptor alpha (Era) (AID 2283378);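 note: hit means loss of bound radioligand signal relative to DMSO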
# Summary of the method: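 Cell-free radioligand binding with extracted mouse Era protein; competitive displacement of radiolabelled ligand, read by filter-based scintillation counting 18 hours after dosing. Loss of signal versus DMSO baseline taken as binding; single screening concentration 25 uM, actives followed in concentration series.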
# Sequence of mouse Estrogen Receptor alpha (Era), Esr1 (gene 13982) (P19785 whole entry, looked up): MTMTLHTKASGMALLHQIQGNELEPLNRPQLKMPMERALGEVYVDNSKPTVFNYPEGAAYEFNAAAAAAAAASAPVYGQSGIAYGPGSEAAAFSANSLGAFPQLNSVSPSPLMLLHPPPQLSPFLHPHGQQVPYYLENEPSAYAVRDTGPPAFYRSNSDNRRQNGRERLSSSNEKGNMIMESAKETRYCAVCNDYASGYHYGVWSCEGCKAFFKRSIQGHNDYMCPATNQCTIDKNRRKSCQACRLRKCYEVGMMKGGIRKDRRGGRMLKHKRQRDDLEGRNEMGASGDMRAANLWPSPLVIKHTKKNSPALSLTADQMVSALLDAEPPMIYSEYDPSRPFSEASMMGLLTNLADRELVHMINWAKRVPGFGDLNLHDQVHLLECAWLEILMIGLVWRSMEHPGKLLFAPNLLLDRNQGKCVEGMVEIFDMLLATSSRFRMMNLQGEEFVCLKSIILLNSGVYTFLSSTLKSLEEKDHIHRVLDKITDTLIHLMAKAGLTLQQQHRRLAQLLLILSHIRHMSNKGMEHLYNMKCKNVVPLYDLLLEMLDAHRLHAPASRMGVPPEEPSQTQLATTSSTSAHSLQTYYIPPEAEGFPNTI
row,Compound,outcome
1,Cc1cc(C2(c3cc(C)c(O)cc3C)OS(=O)(=O)c3ccccc32)c(C)cc1O,inactive
2,Clc1ccc2c(c1)C(N1CCNCC1)=Nc1ccccc1O2,inactive
3,c1cc(C(c2ccc(OCC3CO3)cc2)c2ccc(OCC3CO3)cc2)ccc1OCC1CO1 (stereo unspecified),inactive
4,O=C(O)CCSCCC(=O)O,inactive
5,COC(=O)C1=C(C)NC(C)=C(C(=O)OCCN(C)Cc2ccccc2)C1c1cccc([N+](=O)[O-])c1 (stereo unspecified),inactive
6,CCCc1c(OCCCOc2ccc(OCC(=O)O)cc2)ccc(C(C)=O)c1O,inactive

# Biological target: Estrogen receptor beta (Homo sapiens) (UniProt Q92731)
# Test: OT_ER_ERbERb_1440: Odyssey Thera (OT) 24-hour HEK293T Protein-Complementation Assay for Estrogen Receptor-beta/-beta Homodimer (AID 2283380);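 note: fluorescence gain from ER beta LBD homodimer complementation read by laser scanning cytometry; scored as signal increase over DMSO baseline for both agonists and antagonists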
# Summary of the method: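 HEK293T cells stably expressing human ER-beta LBD (aa 310-547) PCA homodimer pair, dosed 24 h; formaldehyde-fixed, Draq5-stained. Readout: increase in nuclear (agonist) or nuclear plus cytoplasmic (antagonist) fluorescence intensity versus DMSO, gain-of-signal fitting.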
# Sequence of Estrogen receptor beta (Homo sapiens) (Q92731 whole entry, looked up, the tested form may be a part): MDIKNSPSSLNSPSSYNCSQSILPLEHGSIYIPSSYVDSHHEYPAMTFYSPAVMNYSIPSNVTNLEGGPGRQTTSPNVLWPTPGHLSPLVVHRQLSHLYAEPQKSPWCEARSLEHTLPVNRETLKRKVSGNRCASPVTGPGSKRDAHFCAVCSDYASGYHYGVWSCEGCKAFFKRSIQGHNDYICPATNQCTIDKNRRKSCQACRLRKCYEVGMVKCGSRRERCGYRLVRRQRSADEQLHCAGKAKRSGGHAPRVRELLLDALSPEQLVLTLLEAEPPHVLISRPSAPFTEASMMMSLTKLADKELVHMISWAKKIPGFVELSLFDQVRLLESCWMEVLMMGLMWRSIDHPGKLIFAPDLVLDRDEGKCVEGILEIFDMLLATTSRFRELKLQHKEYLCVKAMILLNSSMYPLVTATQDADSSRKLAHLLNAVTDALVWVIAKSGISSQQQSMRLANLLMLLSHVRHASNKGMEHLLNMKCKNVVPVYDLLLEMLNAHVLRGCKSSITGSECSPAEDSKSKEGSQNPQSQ
row,Compound,outcome
1,CC1=CC(=O)NS(=O)(=O)O1,inactive
2,NCCNCCN,inactive
3,C=CC[N+](C)(C)CC=C,inactive
4,CC(C)=CCC[C@](C)(O)[C@@H]1CC=C(C)CC1,inactive
5,CC1(C)[C@@H]2CC[C@@]1(C)[C@H](O)C2,inactive
6,O=C1C(c2[nH]c3ccc(S(=O)(=O)O)cc3c2O)=Nc2ccc(S(=O)(=O)O)cc21,inactive
